# PubChem BioAssay (NCATS)
# Where “and” joins values, the source holds several entries; their conditions need not be identical. Equal values may be shown once. Inconclusive results are not listed. Calls of active or inactive are those of the source. Unless noted, calls follow the shape of the dose curve; as a rule, active = well fitted curve in the direction sought with a large enough effect; inconclusive = small, poorly fitted or top-dose-only effect, or another doubt; inactive = no such curve, though single readings can be large; an effect the other way counts as inactive or inconclusive.
# Assays:
# [1] = P-glycoprotein substrates identified in KB-3-1 adenocarcinoma cell line, qHTS therapeutic library screen (AID 1346986); also: nearly all actives have a fitted effect of over 60% in size;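 also: potency is for cytotoxicity meaning loss of cell viability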
# In short: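 72 h cell-killing screen, 500 cells/well, CellTiter-Glo luminescence. Paired lines KB-3-1/KB-8-5-11; P-gp dependence checked by tariquidar co-treatment and HEK-293 MDR-19 versus empty-vector cells.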
# [2] = P-glycoprotein substrates identified in KB-8-5-11 adenocarcinoma cell line, qHTS therapeutic library screen (AID 1346987); also: nearly all actives have a fitted effect of over 65% in size
# In short: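 Luminescence from CellTiter-Glo, read 5 min after addition, quantified survival of KB-8-5-11 (P-gp-overexpressing) cells exposed to compounds for 72 h. AC50 was derived from concentration-response curves.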
# [3] = Primary qHTS for inhibitors of nuclear receptor binding SET domain protein 2 (NSD2) in an isogenic RCH-ACV NSD2 p.E1099K mutant (9B) (AID 1645876); also: nearly all actives have a fitted effect of over 70% in size
# [4] = Primary qHTS for inhibitors of nuclear receptor binding SET domain protein 2 (NSD2) in an RCH-ACV wild type WT cells (2C) (AID 1645877); also: nearly all actives have a fitted effect of over 70% in size
# [5] = molecular target: Glutathione peroxidase 1 (Homo sapiens) (UniProt P07203); assay: Primary qHTS Assay for Inhibitors of Recombinant Selenoprotein Glutathione Peroxidase 1 (GPX1) (AID 1845191); also: nearly all actives have a fitted effect of over 65% in size
# Sequence of Glutathione peroxidase 1 (Homo sapiens) (P07203 whole entry, looked up): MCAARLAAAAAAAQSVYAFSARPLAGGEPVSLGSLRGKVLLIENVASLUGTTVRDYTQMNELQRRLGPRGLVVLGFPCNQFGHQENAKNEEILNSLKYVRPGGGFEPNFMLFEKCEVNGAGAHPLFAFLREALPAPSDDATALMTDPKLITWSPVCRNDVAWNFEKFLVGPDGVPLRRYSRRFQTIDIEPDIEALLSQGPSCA
# In short: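 GPX1 10 nM, GR 100 nM, GSH 1 mM, NADPH 0.5 mM, CHP 0.5 mM (final). 30-min cpd preincubation, RT. Ex340/Em450 read t=0, t=15 min.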
# [6] = molecular target: Phospholipid hydroperoxide glutathione peroxidase GPX4 (Homo sapiens) (UniProt P36969); assay: Primary qHTS Assay for Inhibitors of Recombinant Selenoprotein Glutathione Peroxidase 4 (GPX4) (AID 1845192); details: outcome: dose series up to 50 µM unless noted; also: nearly all actives have a fitted effect of over 65% in size; as to activity change, negative = inhibition: % is scaled to controls: 0 for no effect and ±100 for the full control effect
# Sequence of Phospholipid hydroperoxide glutathione peroxidase GPX4 (Homo sapiens) (P36969 whole entry, looked up): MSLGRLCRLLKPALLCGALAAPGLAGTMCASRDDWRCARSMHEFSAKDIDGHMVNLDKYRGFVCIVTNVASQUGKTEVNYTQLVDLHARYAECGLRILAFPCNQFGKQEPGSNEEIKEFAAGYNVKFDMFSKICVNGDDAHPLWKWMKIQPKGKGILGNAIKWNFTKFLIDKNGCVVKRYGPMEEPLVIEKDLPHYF
# In short: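 qHTS, GR-coupled: GPX4 200 nM + cpd 30 min RT → GSH 1 mM, NADPH 0.5 mM, GR 100 nM → CHP 0.5 mM start; fluor 340/450 at t0 and t15 min; no-enzyme wells as control.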
# [7] = qHTS drug screen for cell cycle checkpoint inhibitors in PARPi-resistant BRCA-mutant ovarian cancer cell lines. (AID 1963452; calls by dose curve); details: PEO1/OlaR viability, CellTiter-Glo luminescence, 96 h; for Z-AUC: stronger effect = lower value
# In short: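 PEO1, PEO4 and PEO1/OlaR ovarian cancer cells, 600 per well, exposed 96 h at 37C to a dilution series. Viability read by CellTiter-Glo luminescence, normalized to DMSO and empty wells; activity summarized as Z-AUC.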
# [8] = Drug repurposing screens with cells derived from glioblastoma tumor samples (AID 1345199); details: GBM patient neurospheres viability, ATP luminescence, 48 h; for Potency: tumour line A; as to activity, negative = cell killing: % is scaled to controls: 0 for no effect and ±100 for the full control effect; as to all read-outs here: nearly all actives have a fitted effect of over 40% in size
# In short: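 Primary testing used CD133+ neurospheres from four GBM patients, seven concentrations, 48 h exposure and ATP-based viability; confirmation added three slower-growing patient lines.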
# [9] = measured here: PEO1 parental Z-AUC
# [10] = at 45.9 µM (top of the series), tumour line D
# [11] = at 46.1 µM (top of the series), tumour line C
# [12] = at 45.9 µM (top of the series), tumour line B
# Potency is read from the fitted curve at half-maximal effect.
smiles,measurement,setting,value
C[C@@H]1N=C(N)NC(N(C)C)=N1,Potency,[1],inactive
same,Potency,[2],inactive
same,Potency,[3],inactive
same,Potency,[4],inactive
same,Potency,[5],inactive
same,Potency,[6],inactive
same,Z-AUC,[7],1.33 (inactive)
same,Z-AUC,[7]; [9],1.06
same,Z-AUC,[7]; measured here: PEO4 Z-AUC,1.03
NC(=O)c1sc(-c2ccsc2)cc1N,Potency,[1],inactive
same,Potency,[2],inactive
same,Potency,[3],inactive
same,Potency,[4],inactive
same,Potency,[5],inactive
Cc1nc2c(O)cccc2c(=O)[nH]1,Potency,[1],inactive
same,Potency,[2],inactive
same,Potency,[3],inactive
same,Potency,[4],inactive
CCCCCCCCCCCCCCCCSCC(COC)COP(=O)([O-])OCC[N+](C)(C)C (stereo not drawn),Potency,[2],inactive
same,"activity, negative = cell killing",[8]; [10],-10.7% (inactive)
same,"activity, negative = cell killing",[8]; [11],5.78% (inactive)
same,Potency,[8],22400 nM (active)
CN1C/C=C/CCOc2cccc(c2)-c2ccnc(n2)Nc2cccc(c2)C1,Potency,[1],92 nM (active)
same,Potency,[2],231 nM (active)
same,Potency,[3],92 nM (active)
same,Potency,[4],73.1 nM (active)
same,Potency,[5],inactive
same,Potency,[6],inactive
same,Potency,[7],549 nM (active)
same,Z-AUC,[7]; [9],-1.71
same,Z-AUC,[7]; measured here: PEO4 Z-AUC,-1.51
NC(=O)c1nc(F)c[nH]c1=O,Potency,[1],inactive
same,Potency,[2],inactive
same,Potency,[3],inactive
same,Potency,[4],inactive
same,Potency,[5],20200 nM (active)
same,Potency,[6],9.04 µM (active) and 22.4 µM (active)
same,Z-AUC,[7],-0.413 (inactive)
same,Z-AUC,[7]; [9],-0.874
same,Z-AUC,[7]; measured here: PEO4 Z-AUC,-0.858
C[N+]1(C)CCN(CC(O)(c2ccccc2)C2CCCCC2)CC1 (stereo not drawn),Potency,[5],inactive
same,"activity, negative = cell killing",[8]; [12],4.18% (inactive)
same,"activity, negative = cell killing",[8]; [10],-11.4% (inactive)
same,"activity, negative = cell killing",[8]; [11],3.68% (inactive)
Cn1cc(C2=C(c3cn(CCCSC(=N)N)c4ccccc34)C(=O)NC2=O)c2ccccc21,Potency,[1],5170 nM (active)
same,Potency,[2],inactive
same,Potency,[3],1460 nM (active)
same,Potency,[4],1640 nM (active)
C#C[C@]1(OC(C)=O)CC[C@H]2[C@@H]3CCC4=CC(=O)CC[C@@H]4[C@H]3CC[C@@]21C,Potency,[5],inactive
same,Potency,[6],inactive
same,"activity, negative = cell killing",[8]; [12],-16% (inactive)
same,"activity, negative = cell killing",[8]; [11],-23.2% (inactive)
same,Potency,[8],35500 nM (active)
NCCNCCN,"activity, negative = cell killing",[8]; [12],-28% (inactive)
same,Potency,[8],28200 nM (active)
CCCCCCCC[N+](C)(C)CCCCCCCC,Potency,[2],inactive
C#Cc1cccc(Nc2ncnc3cc(OC)c(OC)cc23)c1,Potency,[1],5170 nM (active)
same,Potency,[2],9200 nM (active)
same,Potency,[3],14600 nM (active)
same,Potency,[4],20600 nM (active)
same,Potency,[5],inactive
CN1CCN(Cc2ccc(Nc3ncc(Cl)c(Nc4ccccc4S(=O)(=O)N(C)C)n3)cc2)CC1,Potency,[1],59.6 nM (active)
same,Potency,[2],66.8 nM (active)
same,Potency,[3],24.1 nM (active)
same,outcome,[5],inactive [at 9.52 µM]
same,"activity change, negative = inhibition",[6],-3.36% [at 9.73 µM] (inactive)
same,Potency,[7],79.6 nM (active)
same,Z-AUC,[7]; [9],-1.68
same,Z-AUC,[7]; measured here: PEO4 Z-AUC,-1.52
CN1CCC(c2c(O)cc(O)c3c(=O)cc(-c4ccccc4Cl)oc23)C1CO (stereo not drawn),Potency,[1],920 nM (active)
same,Potency,[2],5170 nM (active)
same,Potency,[3],417 nM (active)
same,Potency,[4],332 nM (active)
same,Potency,[5],inactive
same,Potency,[6],inactive
same,Z-AUC,[7],-0.419 (inactive)
same,Z-AUC,[7]; [9],-1.06
same,Z-AUC,[7]; measured here: PEO4 Z-AUC,-0.725
